Experimental data reported in PubChem BioAssay (NCI).
Compounds without any hit were thinned out: in the full panel of roughly 83,000, 20% have a hit.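 Negative percent growth values reflect cell death: -40 means 40% of the cells present at the start died, and -100 means all died.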 Active and inactive are the calls of the source. Rule for the calls: active = growth percent below 10; inactive = the rest.

Key:
Assay in all cases: NCI-60 one-dose screen, 48 h (100 = growth as untreated, 0 = no growth, -100 = all killed)
Settings in all cases: 10 µM unless noted
[1] = test system: DU-145 prostate
[2] = test system: K-562 leukemia
[3] = test system: MALME-3M melanoma
[4] = test system: MDA-MB-231 breast
[5] = test system: RXF 393 renal
[6] = test system: SF-268 CNS
[7] = test system: SF-539 CNS
[8] = test system: UACC-257 melanoma
[9] = test system: M14 melanoma
[10] = test system: HCT-15 colon
[11] = test system: HT29 colon
[12] = test system: SNB-75 CNS
[13] = test system: SNB-19 CNS
[14] = test system: U251 CNS
[15] = test system: PC-3 prostate
[16] = test system: SK-MEL-5 melanoma
[17] = test system: UACC-62 melanoma
[18] = test system: LOX IMVI melanoma
[19] = test system: SK-MEL-28 melanoma
[20] = test system: SF-295 CNS

Compound | growth [1] | growth [2] | growth [3] | growth [4] | growth [5] | growth [6] | growth [7] | growth [8] | growth [9] | growth [10] | growth [11] | growth [12] | growth [13] | growth [14] | growth [15] | growth [16] | growth [17] | growth [18] | growth [19] | growth [20]
COC(=O)[C@H](Cc1cnc[nH]1)NC(=O)[C@@H](NC(=O)Nc1cc(C(F)(F)F)cc(C(F)(F)F)c1)C(C)C | -100% [100 µM] (active) | -46% [100 µM] (active) | -94.4% [100 µM] (active) | -95.9% [100 µM] (active) | -89.3% [100 µM] (active) | -92.7% [100 µM] (active) | -95.7% [100 µM] (active) | -87.6% [100 µM] (active) | -89% [100 µM] (active) | 35.4% [100 µM] (inactive) | -80.3% [100 µM] (active) | -95.3% [100 µM] (active) | -96.3% [100 µM] (active) | -96.8% [100 µM] (active) | -93.2% [100 µM] (active) | -91.5% [100 µM] (active) | -96.2% [100 µM] (active) | -84.5% [100 µM] (active) | -96.1% [100 µM] (active) | 
NS(=O)(=O)c1ccc(-n2nc(-c3ccc(Br)cc3)ccc2=O)cc1 | 12.4% [100 µM] (inactive) | 40.1% [100 µM] (inactive) | 55.1% [100 µM] (inactive) | 34.2% [100 µM] (inactive) | 40.9% [100 µM] (inactive) | 66.8% [100 µM] (inactive) | 67% [100 µM] (inactive) | 106% [100 µM] (inactive) | 62.4% [100 µM] (inactive) | 43% [100 µM] (inactive) | 63.9% [100 µM] (inactive) | 8.35% [100 µM] (active) | 36.5% [100 µM] (inactive) | 11.2% [100 µM] (inactive) | 78.2% [100 µM] (inactive) | 65.1% [100 µM] (inactive) | 53.6% [100 µM] (inactive) | 68.1% [100 µM] (inactive) | 80.9% [100 µM] (inactive) | 
CCCCCCCSc1ncnc2[nH]ncc12 | 89.5% (inactive) | 88.8% (inactive) | 120% (inactive) | 84.4% (inactive) | 61.2% (inactive) | 82.3% (inactive) | 87.5% (inactive) | 104% (inactive) | 109% (inactive) | 60.8% (inactive) | 89.3% (inactive) | 59.3% (inactive) | 80.9% (inactive) | 38.3% (inactive) | 78.8% (inactive) | 92.4% (inactive) | 76.6% (inactive) | 65.9% (inactive) | 106% (inactive) | 
CCCCCCCCCCN1CCC(N2CCCCC2)CC1 | 54.3% (inactive) | -75.6% (active) | -43.9% (active) | -36.3% (active) |  | 39.8% (inactive) | -80.4% (active) | -91.2% (active) | -79.4% (active) | -5.57% (active) | -38.9% (active) | -47.8% (active) | 28.2% (inactive) | 4.67% (active) | 16% (inactive) | -96.9% (active) | -79.7% (active) | -72.8% (active) | -29.1% (active) | 2.51% (active)
FCc1ncc(-c2ccc(C(F)(F)F)cc2)c(NC2CCCCCC2)n1 | -27.6% [100 µM] (active) | -2.97% [100 µM] (active) | -16.9% [100 µM] (active) | 0% [100 µM] (active) | 1.22% [100 µM] (active) | -0.671% [100 µM] (active) |  | -6.1% [100 µM] (active) | 2.44% [100 µM] (active) | 9.18% [100 µM] (active) | -33.6% [100 µM] (active) | 28.6% [100 µM] (inactive) | 32.6% [100 µM] (inactive) | -29.7% [100 µM] (active) | 7.27% [100 µM] (active) | -3.43% [100 µM] (active) | 3.7% [100 µM] (active) | -52.6% [100 µM] (active) | 33.6% [100 µM] (inactive) | -40.9% [100 µM] (active)
FC(F)(F)c1cc(-c2nnc3n2N=C(N2CCCC2)CS3)cc(C(F)(F)F)c1 | 86.8% (inactive) | 70.7% (inactive) | 83.4% (inactive) | 59.6% (inactive) |  | 74.9% (inactive) | 30% (inactive) | 93.2% (inactive) | 100% (inactive) | 96.9% (inactive) | 86.2% (inactive) | 29.6% (inactive) | 65.4% (inactive) | 37.6% (inactive) | 84.2% (inactive) | 80.5% (inactive) | 69.1% (inactive) | 84.3% (inactive) | 101% (inactive) | 45.9% (inactive)
O=C1CSC(c2ccccc2Cl)N1c1nnc(Cn2nnc3ccccc32)o1 (stereo not drawn) | 91.8% (inactive) | 69.6% (inactive) | 127% (inactive) | 77.1% (inactive) | 90.1% (inactive) | 84.2% (inactive) | 89% (inactive) | 94.7% (inactive) | 89.8% (inactive) | 74.8% (inactive) | 81.2% (inactive) | 81.6% (inactive) | 83.3% (inactive) | 77.6% (inactive) | 68.9% (inactive) | 79.3% (inactive) | 63.8% (inactive) | 85.9% (inactive) | 92.8% (inactive) | 
CC1CC=CCC1C1OCC(C)(C)CO1 (stereo not drawn) | 108% (inactive) | 102% (inactive) | 109% (inactive) | 112% (inactive) | 103% (inactive) | 106% (inactive) | 95.5% (inactive) | 97% (inactive) | 101% (inactive) | 97.9% (inactive) | 109% (inactive) | 90% (inactive) | 102% (inactive) | 92.9% (inactive) | 94.9% (inactive) | 104% (inactive) | 102% (inactive) | 69.9% (inactive) | 105% (inactive) | 
COc1cc(-c2nnc(-c3nc(-c4cc(OC)c(OC)c(OC)c4)n4ccccc34)o2)ccc1N | 85.4% (inactive) | 64.7% (inactive) | 86.5% (inactive) | 84.4% (inactive) | 84.4% (inactive) | 83.6% (inactive) | 98.8% (inactive) | 93.2% (inactive) | 80.3% (inactive) | 64.5% (inactive) |  | 75% (inactive) | 77.7% (inactive) | 64.2% (inactive) | 69% (inactive) | 56.1% (inactive) | 60.9% (inactive) | 56.3% (inactive) | 97.8% (inactive) | 
COC(=O)[C@H](Cc1cn(C)cn1)NC(=O)[C@@H](NC(=O)Nc1cc(C(F)(F)F)cc(C(F)(F)F)c1)C(C)C | -97.1% [100 µM] (active) | -53.5% [100 µM] (active) | -90.5% [100 µM] (active) | -90.2% [100 µM] (active) | -83.3% [100 µM] (active) | -89.4% [100 µM] (active) |  | -95.9% [100 µM] (active) | -92.8% [100 µM] (active) | -87.6% [100 µM] (active) | -81.4% [100 µM] (active) | -99.8% [100 µM] (active) | -90.3% [100 µM] (active) | -95.3% [100 µM] (active) | -89.6% [100 µM] (active) | -95.4% [100 µM] (active) | -93.1% [100 µM] (active) | -79.5% [100 µM] (active) | -96.5% [100 µM] (active) | -91% [100 µM] (active)
CCCCCc1c(C)[nH]c(/C=C2\N=C(c3ccc[nH]3)C=C2OCc2ccccc2)c1C | -100% [100 µM] (active) | -26.2% [100 µM] (active) | -86.9% [100 µM] (active) | -86.4% [100 µM] (active) | -48.8% [100 µM] (active) | -70.9% [100 µM] (active) | -69.8% [100 µM] (active) | -87.7% [100 µM] (active) | -81.4% [100 µM] (active) | -60% [100 µM] (active) | -80.9% [100 µM] (active) | -78.1% [100 µM] (active) | -92.8% [100 µM] (active) | -93.7% [100 µM] (active) | -69.5% [100 µM] (active) | -66.9% [100 µM] (active) | -92.7% [100 µM] (active) | -62.6% [100 µM] (active) | -89.8% [100 µM] (active) | 
COc1ccc([N+](=O)[O-])c(S(=O)(=O)c2ccc(Cl)cc2)n1 | 93.2% (inactive) | 7.72% (active) | 11.8% (inactive) | 68.1% (inactive) |  | 92.4% (inactive) | 82.8% (inactive) | 94.9% (inactive) | 60.5% (inactive) | 27.2% (inactive) | 73.7% (inactive) | 78% (inactive) | 92% (inactive) | 95.6% (inactive) | 92.3% (inactive) | 91.6% (inactive) | 89.1% (inactive) | 10.7% (inactive) | 82% (inactive) | 95.3% (inactive)
Cc1ccc(C2=Nc3c(ccc4c(C)c(C)c(=O)oc34)OC2)cc1 | 106% (inactive) | 95.4% (inactive) | 104% (inactive) | 105% (inactive) | 109% (inactive) | 108% (inactive) |  |  |  | 94.4% (inactive) | 102% (inactive) | 95.7% (inactive) | 101% (inactive) |  | 88.9% (inactive) | 101% (inactive) | 107% (inactive) | 94.5% (inactive) | 110% (inactive) | 94.3% (inactive)
